Compound activity as filed in PubChem BioAssay.
MPTP block – mitochondrial permeability transition pore inhibitors, primary screen, biochemical, isolated mouse mitochondria, absorbance. AID 602449, 2012. 1.4% of 360,000 active. inhibition, % at 10 µM. Ca2+ swelling absorbance, 30 min;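 active means inhibition of 50% or more, scaled per plate between neutral and stimulator controls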;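 further: 0% = DMSO wells given calcium and 100% = 1 mM EGTA wells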
SKKanGAS inh – S. pyogenes SKKanGAS growth inhibitors in kanamycin, primary screen, streptokinase expression inhibitor project, SKKanGAS strain, BacTiter-Glo luminescence | 1.3% of 300,000 active | 6 h | AID 1662, 2009 | inhibition, % at 7.5 µM;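 active means mean replicate score, as percent of positive control median, at least 50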;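 further: strain carries kanamycin resistance gene driven by streptokinase promoter and grows in 40 µg/ml kanamycin; loss of luminescence reflects streptokinase promoter inhibition or plain growth inhibition; 0% = median of DMSO wells and 100% = positive control at its reference dose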
Mdm2-MdmX inh – inhibitors of human Mdm2-MdmX association, primary screen, cell-based, luminescence, split luciferase, SaOS-2, uHTS; Protein Mdm4 (Homo sapiens) + E3 ubiquitin-protein ligase Mdm2 (Homo sapiens), …; SaOS-2 split-luciferase Mdm2/MdmX complementation; inhibition, % at 8 µM; 3% of 330,000 active; AID 485346, 2010;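 active means inhibition of at least 50% at 8 µM in the primary screen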
Target sequence (O15151 whole entry, looked up): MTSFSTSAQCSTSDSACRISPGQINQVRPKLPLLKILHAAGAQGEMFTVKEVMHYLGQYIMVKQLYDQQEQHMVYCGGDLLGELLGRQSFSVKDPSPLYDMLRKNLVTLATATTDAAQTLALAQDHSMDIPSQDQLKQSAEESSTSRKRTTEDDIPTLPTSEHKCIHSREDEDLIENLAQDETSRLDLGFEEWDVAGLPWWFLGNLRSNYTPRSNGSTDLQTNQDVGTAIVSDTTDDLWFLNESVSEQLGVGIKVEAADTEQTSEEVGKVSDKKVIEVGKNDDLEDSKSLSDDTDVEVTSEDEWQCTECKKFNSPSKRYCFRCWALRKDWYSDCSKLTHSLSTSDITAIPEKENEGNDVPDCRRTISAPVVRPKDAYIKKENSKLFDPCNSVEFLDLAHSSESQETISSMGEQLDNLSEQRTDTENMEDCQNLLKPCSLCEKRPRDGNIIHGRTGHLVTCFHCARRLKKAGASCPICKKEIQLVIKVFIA
Target sequence (Q00987 whole entry, looked up): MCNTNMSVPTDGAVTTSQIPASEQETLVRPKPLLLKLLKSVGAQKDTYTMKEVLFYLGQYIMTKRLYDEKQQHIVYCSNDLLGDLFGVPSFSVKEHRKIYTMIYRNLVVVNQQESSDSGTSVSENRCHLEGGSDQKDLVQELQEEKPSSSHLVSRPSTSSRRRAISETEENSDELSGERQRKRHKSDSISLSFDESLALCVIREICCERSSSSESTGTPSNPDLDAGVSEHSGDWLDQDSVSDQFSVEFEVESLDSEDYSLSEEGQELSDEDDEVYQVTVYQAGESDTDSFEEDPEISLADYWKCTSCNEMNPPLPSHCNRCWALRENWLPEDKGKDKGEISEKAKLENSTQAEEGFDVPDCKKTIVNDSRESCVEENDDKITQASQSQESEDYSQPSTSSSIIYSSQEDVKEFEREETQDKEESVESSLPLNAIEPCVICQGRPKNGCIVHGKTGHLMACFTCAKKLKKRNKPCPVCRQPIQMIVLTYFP
CSC inhib – cancer stem cell viability inhibitors, primary screen, luminescence. 1.1% of 300,000 active. AID 2717, 2010. inhibition, % at 7.5 µM. cancer stem cell-like cells viability; in the data active means inhibition above about 75%; tested in HMLE shEcad cells
Beta cell apopt – inhibitors of cytokine-induced beta cell apoptosis, primary screen, luminescence. INS-1E cytokine-induced death, ATP luminescence, 48 h; percent of positive-control rescue, neutral wells zero. protection from apoptosis, % (test concentration not listed). 0.8% of 300,000 active. AID 435005, 2010;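 active means Every replicate reaches about 75%, or at least half do and their mean reaches it too, limit read from the data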;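 further: 0% = cytokine-treated negative control wells and 100% = positive control rescue; higher means more ATP so stronger rescue from cytokine killing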
NR3A LBD binder – binders of NR3A ligand-binding domain, primary screen, biophysical, differential scanning fluorimetry, uHTS | NR3A LBD differential scanning fluorimetry, Tm shift; 0% = protein alone, 100% = glycine-bound protein | Tm shift relative to glycine control, % at 25 µM | 2.5% of 340,000 active;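 active means melting temperature shift of at least 10% of the positive control shift, at one fixed dose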
Numbers without * were called inactive. In the library only some 6.9% were active in any assay of this set; here they are far more common.

What do the screens show for `O=C(NCc1cccc(Cl)c1)c1ccc(S(=O)(=O)Nc2cccc(C(F)(F)F)c2)cc1`?
MPTP block: 4; SKKanGAS inh: 26; Mdm2-MdmX inh: 1; CSC inhib: 30; Beta cell apopt: 4; NR3A LBD binder: 28*

How did CCC(=O)Nc1ccc(C(=O)NNC(=O)c2ccc([N+](=O)[O-])cc2)cc1 do in these assays?
MPTP block: 0; SKKanGAS inh: 1; Mdm2-MdmX inh: 24; CSC inhib: -4; Beta cell apopt: -3; NR3A LBD binder: 0

How did CCC1(C)Cc2ccccc2-c2nc(NCCCO)[nH]c(=O)c21 (configuration not stated) do in these assays?
MPTP block: 2; SKKanGAS inh: -8; Mdm2-MdmX inh: 5; CSC inhib: 0; Beta cell apopt: -2; NR3A LBD binder: 1

Results for O=C(N/N=C/c1cc(Cl)ccc1O)c1cccnc1 ?
MPTP block: 0; SKKanGAS inh: 85*; Mdm2-MdmX inh: 31; CSC inhib: 31; Beta cell apopt: 86*; NR3A LBD binder: -1

How did CC(=O)Nc1cccc(NC(=O)Nc2ccc(C)c(Cl)c2)c1 do in these assays?
MPTP block: 3; SKKanGAS inh: -8; Mdm2-MdmX inh: 3; CSC inhib: 10; Beta cell apopt: 0; NR3A LBD binder: 36*

Results for COc1ccc(C(=O)Nc2ccc(S(=O)(=O)N3CCCC3)cc2)cc1[N+](=O)[O-] ?
MPTP block: 0; SKKanGAS inh: -1; Mdm2-MdmX inh: -3; CSC inhib: -11; Beta cell apopt: 0; NR3A LBD binder: 41*

How did CCOC(=O)c1ccc(/C=C2/C=C(c3ccccc3)N(c3ccc(Cl)c(C(=O)O)c3)C2=O)cc1 do in these assays?
MPTP block: 8; SKKanGAS inh: -6; Mdm2-MdmX inh: 3; CSC inhib: 45; Beta cell apopt: -7; NR3A LBD binder: 21*

Results for COc1ccccc1CCNC(=O)CCSc1nc(-c2ccco2)cc(C(F)(F)F)n1 ?
MPTP block: 2; SKKanGAS inh: 6; Mdm2-MdmX inh: 23; CSC inhib: 21; Beta cell apopt: 6; NR3A LBD binder: -3

How did COc1ccc(-n2c(O)c(C=Nc3ccccc3)c3ccccc3c2=O)cc1 do in these assays?
MPTP block: 0; SKKanGAS inh: -2; Mdm2-MdmX inh: 38; CSC inhib: -6; Beta cell apopt: 5; NR3A LBD binder: 1

Results for CCN1CCN(C2=C(NS(=O)(=O)c3ccc(Br)cc3)C(=O)c3ccccc3C2=O)CC1 ?
MPTP block: 0; SKKanGAS inh: -6; Mdm2-MdmX inh: 36; CSC inhib: 16; Beta cell apopt: 66; NR3A LBD binder: -6

What do the screens show for `COc1ccc(CC(=O)Nc2cccc(SC)c2)cc1`?
MPTP block: 1; SKKanGAS inh: -2; Mdm2-MdmX inh: -3; CSC inhib: -9; Beta cell apopt: -8; NR3A LBD binder: 16*

Results for CCc1ccc(/C=C/C(=O)C2C(=O)c3ccccc3C2=O)cc1 ?
MPTP block: -4; SKKanGAS inh: 0; Mdm2-MdmX inh: -10; CSC inhib: 55; Beta cell apopt: 10; NR3A LBD binder: -5

How did O=C(CC1S/C(=N\S(=O)(=O)c2ccccc2)N(c2ccccc2)C1=O)Nc1ccc(F)cc1 (configuration not stated) do in these assays?
MPTP block: -1; SKKanGAS inh: 8; Mdm2-MdmX inh: 2; CSC inhib: 0; Beta cell apopt: -10; NR3A LBD binder: 10*

How did CCCCCC[N+](C)(C)CC/C=C1/c2ccccc2Sc2ccc(Cl)cc21 do in these assays?
MPTP block: 1; SKKanGAS inh: 33; Mdm2-MdmX inh: 40; CSC inhib: 6; Beta cell apopt: 26; NR3A LBD binder: -4

How did CSCCC1COC(c2cccs2)=N1 (configuration not stated) do in these assays?
MPTP block: 0; SKKanGAS inh: 6; Mdm2-MdmX inh: 17; CSC inhib: -8; Beta cell apopt: 1; NR3A LBD binder: 2

How did COc1ccc(NC(=O)c2ccc3[nH]c(C)c(C)c3c2)c(OC)c1 do in these assays?
MPTP block: 0; SKKanGAS inh: -4; Mdm2-MdmX inh: -31; CSC inhib: -1; Beta cell apopt: 3; NR3A LBD binder: 15*

How did CN(C)c1nc(Nc2ccc(F)cc2)nc(Oc2ccc(F)cc2)n1 do in these assays?
MPTP block: 1; SKKanGAS inh: 16; Mdm2-MdmX inh: 8; CSC inhib: 17; NR3A LBD binder: -6

Results for C=CCN1C(=O)[C@@H]2Cc3c([nH]c4ccccc34)C(c3ccc(O)cc3)N2C1=S (some centres not stated) ?
MPTP block: 1; SKKanGAS inh: 31; Mdm2-MdmX inh: 29; NR3A LBD binder: 21*

Results for COC(=O)[C@H]1C[C@@]2(O)CN(S(=O)(=O)c3ccc(C)cc3)C[C@@]2(OC(=O)Nc2c(C)noc2C)C[C@H]1C(=O)OC ?
MPTP block: 3

What do the screens show for `COC(=O)CN(c1cc(OC)ccc1OC)S(=O)(=O)c1ccc(OC)c(OC)c1`?
MPTP block: 1; SKKanGAS inh: -2; Mdm2-MdmX inh: 9; CSC inhib: -11; Beta cell apopt: -1; NR3A LBD binder: 10*

How did O=C(CSc1ccccc1)Nc1ccc(C(=O)Nc2ccc(O)cc2)cc1 do in these assays?
MPTP block: 0; SKKanGAS inh: 15; Mdm2-MdmX inh: 19; NR3A LBD binder: 25*

How did CC(C)N(Cc1nccn1C)C(=O)c1cc(COc2ccc(-n3cncn3)cc2)on1 do in these assays?
MPTP block: 3; SKKanGAS inh: -2; Mdm2-MdmX inh: 2; CSC inhib: 4; Beta cell apopt: -3; NR3A LBD binder: 2

Results for CCNC(=S)N(CCc1ccccc1C)Cc1cc2cc(OC)c(OC)cc2[nH]c1=O ?
MPTP block: -1; SKKanGAS inh: 4; Mdm2-MdmX inh: 14; CSC inhib: 15; Beta cell apopt: -6; NR3A LBD binder: -4

How did COc1ccc(N2CCN(C(=O)C3CCCN(S(=O)(=O)c4ccc(C)cc4)C3)CC2)cc1 (configuration not stated) do in these assays?
MPTP block: 0; SKKanGAS inh: 0; Mdm2-MdmX inh: 4; CSC inhib: 38; Beta cell apopt: 11; NR3A LBD binder: 0

Results for CC(=O)Nc1ccc(S(=O)(=O)Oc2cccc(/C=C3\SC(N)=NC3=O)c2)cc1 ?
MPTP block: 0; SKKanGAS inh: 21; Mdm2-MdmX inh: 17; CSC inhib: -7; NR3A LBD binder: 36*

What do the screens show for `CCNC(=O)C1CCCN(Cc2ccc(C)c3ccccc23)CC1` (configuration not stated)?
MPTP block: 0

How did Cc1ccc(C(=O)Nc2nc3ccccc3s2)s1 do in these assays?
MPTP block: -3; SKKanGAS inh: -1; Mdm2-MdmX inh: -137; CSC inhib: 8; Beta cell apopt: 11; NR3A LBD binder: 18*
